# Screening data as filed in PubChem BioAssay.
# Compounds with a hit are over-represented: about 5.9% of the library has one in this group of screens.
# Gal4-VP16 FLuc: Gal4-VP16 reporter inhibition counter-screen; Drosophila S2 Gal4-VP16 UAS-luciferase, luminescence, 20 h; Potency, µM (series often up to 53.6 µM), without a hit: top-dose activity, negative = inhibition, hits mostly inhibitors; actives 3.5% (n = 310,000);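 note: Gal4-VP16 expression switched on by copper sulfate through the metallothionein promoter; potency is the fitted concentration of half-maximal effect; nearly all actives have a fitted effect of over 50% in size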
# RORgamma inh: ROR gamma (mouse) transcription inhibition | Potency, µM (top dose mostly 53.6 µM), for the others: top-dose activity change, negative = inhibition, actives largely listed as inhibitors | actives 5.4% (n = 310,000) | P51450 | Drosophila S2 Gal4-RORgamma UAS-luciferase reporter, 20 h; note: potency is the fitted concentration of half-maximal effect; nearly all actives have a fitted effect of over 60% in size
#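 Luciferase reporter read in Schneider cells carrying Gal4-RORγ (mouse) and UAS-Photinus luciferase; cells given compound 1 h before 700 uM copper sulfate induction, then incubated 20 h at ambient temperature.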
# TrxR1 inh: rat TrxR1 inhibition; O89049; recombinant rTrxR1, NADPH fluorescence consumption, selenite substrate; Potency, µM (highest dose often 114 µM), without a hit: at the top dose activity change, negative = inhibition, hits mostly inhibitors; actives 1% (n = 390,000); note: potency is the fitted concentration of half-maximal effect; nearly all actives have a fitted effect of over 65% in size
# Target sequence (O89049 whole entry, looked up): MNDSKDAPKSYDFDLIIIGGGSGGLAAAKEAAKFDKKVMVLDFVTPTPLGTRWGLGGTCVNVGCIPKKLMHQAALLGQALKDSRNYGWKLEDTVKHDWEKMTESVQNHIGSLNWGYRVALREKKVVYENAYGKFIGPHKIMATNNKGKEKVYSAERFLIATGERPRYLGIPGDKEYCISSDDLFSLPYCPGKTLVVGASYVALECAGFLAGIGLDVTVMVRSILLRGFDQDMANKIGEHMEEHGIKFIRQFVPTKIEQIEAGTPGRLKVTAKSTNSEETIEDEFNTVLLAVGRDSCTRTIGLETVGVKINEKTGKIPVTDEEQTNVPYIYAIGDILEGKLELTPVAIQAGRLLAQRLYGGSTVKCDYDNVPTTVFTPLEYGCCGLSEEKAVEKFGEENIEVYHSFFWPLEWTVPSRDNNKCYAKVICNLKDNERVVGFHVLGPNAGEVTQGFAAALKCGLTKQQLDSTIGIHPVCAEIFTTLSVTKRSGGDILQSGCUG
#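 Rat TrxR1 (90 nM in the dispensed reagent) was pre-reduced with 400 uM NADPH for 5 min at room temperature, then incubated with compound for 15 min. After 400 uM selenite was added, NADPH fluorescence (Ex 340/Em 450 nm) was followed for 8 min.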
# GALK inhibitor: blocks human galactokinase activity; P51570; Purified GALK, Kinase-Glo residual ATP luminescence; Potency, µM (series often up to 57.5 µM), inactives show at the highest dose activity change, negative = inhibition, most hits filed as inhibitors; actives 0.007% (n = 270,000); note: potency is the fitted concentration of half-maximal effect
#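 GALK at 5 nM final was combined with compound, 35 uM ATP and 100 uM galactose in HEPES pH8.0 with MgCl2 and DTT. The reaction ran one hour at room temperature before luminescent ATP detection.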
# TrxR1 substrate: substrates of rat thioredoxin reductase 1. O89049. purified TrxR1 substrate turnover, NADPH consumption readout. Potency, µM (series often up to 114 µM), for the others: at the highest dose activity change, negative = substrate turnover. actives 0.01% (n = 390,000). AID 588456; note: potency is the fitted concentration of half-maximal effect; nearly all actives have a fitted effect of over 50% in size
#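 Rat TrxR1, dispensed at 90 nM, was prereduced with 400 uM NADPH (final) for 5 min at ~22 deg C, then incubated with compound 15 min before 400 uM selenite. A first-read NADPH fluorescence drop versus no-compound background flagged substrates.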
# FBPA coupling cs: coupling enzyme interference in Giardia aldolase counter-screen | coupling enzyme system counterscreen, AmpLite Red fluorescence | activity change, negative = inhibition, % at 58.2 µM, hits read low | actives 0.67% (n = 290,000) | AID 2472; in the data active = activity change below about -30%
#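 Coupling enzymes only (glyceraldehyde-3-phosphate) + compound, at 57.5 uM final, 10 min RT; add substrate/coupling/AmpLite Red mix, 20 min RT; fluorescence ex 525/em 598 nm. Actives flag coupling-system interference.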
# Active calls of the source: *; u = inconclusive; x = no result given; [ ] = dose if it differs, or a comment. Unless noted, calls come from the whole dose curve; as a rule, active = well fitted curve in the direction sought with a large enough effect; inconclusive = small, poorly fitted or top-dose-only effect, or another doubt; inactive = no such curve, though single readings can be large; an effect the other way counts as inactive or inconclusive. % is set by controls: 0 for no effect and ±100 for the full control effect.
SMILES,Gal4-VP16 FLuc,RORgamma inh,TrxR1 inh,GALK inhibitor,TrxR1 substrate,FBPA coupling cs
CN(C)S(=O)(=O)c1cccc(NC(=S)NC(=O)C2CCCCC2)c1,u,u,-22.0%,2.9%,-0.8%,1.9
Cc1ccc(NC(=O)CCS(=O)(=O)c2ccc(Br)cc2)c(C)c1,x,x,16.6%[57.1 µM],x,-0.1%[57.1 µM],x
Cc1ccc(NC(=O)CN(C)CC(=O)Nc2sc3c(c2C(N)=O)CCC3)cc1,u,15.8µM*,-12.1%,-5.5%,-3.1%,x
Cc1cc(=O)n(CC(C)C)c(O)c1C#N,-6.3%,1.4%,-0.2%[57.1 µM],-2.1%,9.5%[57.1 µM],-32.8*
COc1cc2c(cc1NC(=O)COC(=O)CNS(=O)(=O)c1ccc(C)cc1)oc1ccccc12,3.98µM*,11.2µM*,9.5%,0.7%,2.7%[11.4 µM],-3.8
Cc1ccsc1/C=C/c1ccc2cccc(O)c2n1,u,4.47µM*,-11.3%,0.2%,-5.1%,-5.1
Cc1cc(OCCn2ccnc2)cc(C)c1Cl,-28.1%,u,3.3%,7.7%,-2.2%,0.5
CCOC(=O)c1[nH]c(C)c(CCC(=O)N2CCN(c3ccc(Cl)cc3)CC2)c1C,x,x,15.6%[57.1 µM],x,1.1%[57.1 µM],x
CCN1CCN(c2ccc(S(=O)(=O)N3CCOCC3)cc2NC(=O)c2sccc2C)CC1,x,x,2.4%,x,-7.7%,x
O=C(N/N=C(/CC(=O)c1cccs1)C(F)(F)F)c1ccc(O)cc1,u,17.8µM*,-50.4%,2.7%,-19.8%[57.1 µM],2.1
Cc1nn(-c2ccccc2)c(Cl)c1C(=O)NCC(=O)O,-5.0%,-24.2%,26.3%[57.1 µM],0.1%,9.9%[57.1 µM],-11.0
S=C(NCCc1ccncc1)Nc1ccccc1,-0.9%,-15.8%,12.5%[57.1 µM],2.2%,3.4%,-0.3
C=CCNC(=S)NNC(=O)C(CCCC)CC(C)O (stereo not drawn),-4.7%,-29.1%,12.0%[57.1 µM],0.6%,-6.6%[57.1 µM],4.0
C=CCn1cc(/C=N\NC(=O)c2cc3c(ccc4ccccc43)o2)c2ccccc21,-22.0%,5.62µM*,-0.8%,0.9%,16.2%,-13.2
Cc1cc2nn(-c3ccc(F)cc3)nc2cc1NC(=O)c1ccc(OC(C)C)cc1,x,x,89.1µM*,x,93.2%,x
COc1cccc(NC(=S)N2CCN(C(c3ccccc3)c3ccccc3)CC2)c1,8.91µM*,4.47µM*,-14.2%,x,-10.8%,-0.4
CCn1c(-c2sc(-c3ccccc3)nc2C)n[nH]c1=S,u,3.55µM*,-21.7%[57.1 µM],-1.0%,5.8%[57.1 µM],0.9
C/C(=N\NC(=O)COc1cccc(C)c1)c1ccc2ccccc2c1O,3.98µM*,4.47µM*,20.5%,-6.9%,10.1%,x
C/C(CCC(C)C)=N\NC(=S)Nc1cc(S(=O)(=O)N2CCOCC2)ccc1N1CCOCC1,u,11.2µM*,20.5%[57.1 µM],-1.3%,9.1%[57.1 µM],-0.1
CCn1cc(C(=O)O)c(=O)c2cc(S(=O)(=O)N3CCCCCC3)ccc21,4.9%,-7.6%,15.7%,2.0%,-6.0%,1.0
O=C(CSc1nc2ccccc2n1CCc1ccccc1)c1ccc(O)c(O)c1,u,7.94µM*,-6.8%[57.1 µM],-2.5%,9.2%[57.1 µM],-0.1
Cc1cc(=O)c2ccccc2[nH]1,-0.4%,1.5%,8.1%,0.3%,2.3%,-0.6
CCC(=O)Nc1ccc(Oc2ccc3c(c2)C(=O)N(c2ccc(O)cc2)C3=O)cc1,-6.6%,-1.5%,10.4%,-0.3%,-0.8%,10.2
N=C1/C(=C/c2coc3ccccc3c2=O)C(=O)N=C2SC(c3ccco3)=NN12,2.6%,10.8%,50.1µM*,-2.5%,-12.9%,-4.9
N#CC(C(=S)Nc1ccccc1)c1nc2ccccc2[nH]1 (stereo not drawn),2.51µM*,1.12µM*,8.3%,4.0%,-3.5%,-0.2
SMILES,Gal4-VP16 FLuc,RORgamma inh,TrxR1 inh,GALK inhibitor,TrxR1 substrate,FBPA coupling cs
CCOc1ccc(C(=O)NCCc2csc(-c3cccnc3)n2)cc1,x,x,22.8%[57.1 µM],x,3.8%[57.1 µM],x
COc1ccc2nc(/C=N/NC(=O)[C@H](CCSC)NC(=O)OC(C)(C)C)ccc2c1,2.3%,-12.2%,2.4%,-3.0%,112.8%,2.4
CCC/C=C(\CCC)C(NC(=O)OCC(C)C)c1ccccc1 (stereo not drawn),-4.0%,2.3%,x,x,x,-1.4
Cc1csc(NC(=O)CSc2nc3ccccc3s2)n1,-13.5%,-29.2%,2.0%,-1.4%,-3.3%,0.6
CC1=NN(C(=O)c2ccccc2-n2cccc2)C(O)(C(F)(F)F)C1 (stereo not drawn),u,10µM*,-0.5%,3.9%,-5.1%,3.1
CC(=O)c1ccc(NC(=O)C2CCCC2)cc1,15.2%,9.9%,5.8%,-1.0%,-1.6%,-0.8
C=CCNC1=C(Cl)C(=O)c2ccccc2C1=O,u,12.6µM*,u,1.8%,-12.9%,-35.2*
CCOc1ccc(CCNC(=O)CS(=O)Cc2nc(-c3ccc(OC)c(OC)c3)oc2C)cc1OCC (stereo not drawn),-3.2%,u,0.3%,-6.7%,-1.8%,x
O=[N+]([O-])c1ccc(-c2cn(-c3ccccc3F)c(=S)[nH]2)cc1,-11.6%,u,-7.4%,0.5%,-9.2%,-0.1
CCOc1ccc(C(=O)N/N=C/c2cccc3cccnc23)cc1,2µM*,0.708µM*,13.7%[57.1 µM],2.2%,-3.4%[57.1 µM],-11.9
O=S(=O)(c1ccc(-c2cc(C(F)(F)F)on2)s1)N1CCN(c2ccccc2F)CC1,x,x,1.6%[57.1 µM],x,-6.9%[57.1 µM],x
O=C(c1ccc2c(=O)n(Cc3ccc(Cl)cc3)c(=S)[nH]c2c1)N1CCCC1,u,5.01µM*,-1.3%,6.9%,-3.5%,-1.1
Clc1cccc(/C=N/Nc2nc(Cl)nc3ccccc23)c1,-1.9%,2µM*,-12.1%,0.0%,7.7%,-2.0
COC(=O)N1C(=O)[C@](c2ccccc2)(C(C)C)N1C(=O)OC,u,-45.0%,u,x,3.0%[57.1 µM],0.3
CCC(=O)Nc1nnc(-c2ccc(Cl)s2)o1,12.6µM*,7.08µM*,4.0%,-0.9%,3.0%,1.7
COc1ccc(NC(=O)C/C(C)=N/NC(=O)c2cccs2)c([N+](=O)[O-])c1,17.8µM*,20µM*,-7.3%,2.1%,1.2%,-3.9
O=S(=O)(c1ccc(Cl)c(Cl)c1)c1snnc1-c1ccccc1,u,20µM*,-46.0%,0.3%,-8.9%[57.1 µM],1.1
Nc1nc(CN2CCN(Cc3ccccc3)CC2)nc(N2CCCc3ccccc32)n1,-5.6%,10µM*,15.1%,-0.6%,-1.0%,0.0
COc1ccc2oc(=O)c(C(=O)Nc3ccccc3-c3ccccc3)cc2c1,8.3%,14.1%,10.7%[57.1 µM],-3.9%,6.8%[57.1 µM],3.6
C=CCOC(=O)CSCC(NC(=O)OC(C)(C)C)C(=O)OCC (stereo not drawn),11.2µM*,8.91µM*,2.5%[57.1 µM],3.5%,6.9%[57.1 µM],0.7
CCC(=O)NC1=C(NC(C)c2ccccc2)C(=O)c2ccccc2C1=O (stereo not drawn),u,-23.5%,-21.2%,1.5%,-6.1%,-46.2*
COc1ccccc1OCC(=O)Nc1ccc(S(=O)(=O)N2CCOCC2)cc1,11.2%,-4.2%,22.0%,12.0%,7.5%,6.0
NNC(=O)c1cc2ccccc2cc1O,u,u,-14.4%,-0.1%,12.8%[0.457 µM],-0.4
CCNc1nc(NCC)nc(N/N=C/c2ccc(Br)cc2)n1,-16.3%,17.8µM*,24.3%[57.1 µM],10.2%,-10.7%,4.8
O=C(N/N=C/c1ccc([N+](=O)[O-])s1)c1ccccc1Br,6.31µM*,1.78µM*,20µM*,-4.7%,-2.3%,x
